Several values for one entry are separate records, joined by “and”; a condition that tells them apart may be missing. Equal entries are not always repeated. Records with an inconclusive call do not appear. A structure can be active in one record and inactive in another. Activity calls are given as the source filed them. Unless noted, the call rests on the fitted dose curve; in most records, active means well fitted curve in the direction sought with a large enough effect; inconclusive means small, poorly fitted or top-dose-only effect, or another doubt; inactive means no such curve, though single readings can be large; an effect the other way counts as inactive or inconclusive.
How the values were obtained:
[1] = qHTS assay for measurement of the activity of small molecule inhibitors on Zika virus induced Caspase-3 activity in human iPSC derived neural progenitor cells (hNPCs) (AID 1224857); conditions: hNPCs ZIKV-induced caspase-3/7, Caspase-Glo luminescence, 6 h; series mostly up to 45.7 µM; further: nearly all actives have a fitted effect of over 65% in size
In short: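 Zika virus (2 FFU/cell) infection of human iPSC-derived NPCs, 6 h, following 1 h compound preincubation. Read-out: Caspase-Glo 3/7 luminescence.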

[2] = qHTS assay for measurement of the activity of small molecule inhibitors on Zika virus induced Caspase-3 activity in human astrocytoma cells (AID 1224859); conditions: SNB-19 ZIKV-induced caspase-3/7, luminescence, 6 h; series mostly up to 45.7 µM
In short: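 Caspase activation in ZIKV-infected SNB-19 cells (2 FFU/cell, 6 h) measured by Caspase-Glo 3/7 luminescence after 30 min RT; compound pre-incubated 1 h; normalised to uninfected and infected controls.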

[3] = qHTS assay to identify small molecule inhibitors of chordoma cells - UCH-1 (AID 1259355); conditions: UCH-1 chordoma viability, CellTiter-Glo, 48 h, combination; series mostly up to 46.1 µM; further: nearly all actives have a fitted effect of over 55% in size; further: potency means the concentration at half of the fitted maximal effect
In short: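 Screening used approved and investigational drugs in 15-point titration against 800 seeded cells per well. A fixed combination of auranofin with camptothecin, doxorubicin, rubitecan and topotecan followed compound addition, and growth was scored by CellTiter-Glo after 48hr.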

[4] = qHTS assay to identify small molecule inhibitors of chordoma cells - UCH-2 (AID 1259356); conditions: UCH-2 chordoma viability, CellTiter-Glo ATP luminescence, 48 h; series mostly up to 46.1 µM
[5] = NS1 protein of Zika virus - qHTS assay to identify small molecule inhibitors in human HEK 293 cells (AID 1347053); conditions: HEK293 ZIKV MR766 infection, NS1 TR-FRET, 24 h; series mostly up to 46.1 µM; further: nearly all actives have a fitted effect of over 55% in size; further: potency means the concentration at half of the fitted maximal effect
In short: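 Readout was TR-FRET using paired anti-NS1 antibodies after 24 h infection of HEK 293 cells with ZIKV MR766 (MOI = 0.5). Compound preceded virus by 1 h; reduced signal reflects lower NS1 expression.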

[6] = biological target: Atrial natriuretic peptide receptor 1 (Homo sapiens) (UniProt P16066); assay: Natriuretic polypeptide receptor (hNpr1) antagonism - Pilot screen (AID 1347049; calls by dose curve;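 further: agonist-evoked cGMP luminescence read 20 min after hNppA addition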); conditions: hNpr1 cells, antagonist mode cGMP read-out; series mostly up to 57.5 µM
In short: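 cGMP-sensor HEK293/hNpr1 cells, 1500/well, plated overnight at 37C. 2% GloSensor reagent, 2 h RT. Compound (23 nL pin transfer) 30 min RT, baseline luminescence pre-read. 0.1 nM hNppA, 20 min RT, post-read.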

[7] = biological target: Atrial natriuretic peptide receptor 2 (Homo sapiens) (UniProt P20594); assay: Natriuretic polypeptide receptor (hNpr2) antagonism - Pilot subtype selectivity assay (AID 1347050; calls by dose curve); conditions: NPR2-expressing cells, cGMP antagonist-mode read-out; series mostly up to 38.3 µM
In short: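 Luminescence from a genetically encoded cGMP luciferase biosensor in hNpr2-expressing HEK293 cells is read before and 20 min after adding 1 nM hNppC. Test compounds, in interplate 1:5 titrations, are added 30-50 min ahead of the agonist.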

[8] = Natriuretic polypeptide receptor (hNpr1) antagonism - Pilot counterscreen GloSensor control cell line (AID 1347045; calls by dose curve); conditions: HEK293 cGMP GloSensor cells, SNP-stimulated luminescence, 20 min; series mostly up to 38.3 µM
In short: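 Control counterscreen: luciferase cGMP-biosensor HEK293 cells (no Npr1) received compound for 30 min at room temperature after GloSensor substrate loading. Luminescence was measured before and 20 min after soluble guanylyl cyclase activation by 50 uM nitroprusside.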

[9] = P-glycoprotein substrates identified in KB-8-5-11 adenocarcinoma cell line, qHTS therapeutic library screen (AID 1346987); conditions: KB-8-5-11 (P-gp overexpressing) viability, CellTiter-Glo, 72 h; series mostly up to 44.5 µM; further: nearly all actives have a fitted effect of over 65% in size; further: potency means the concentration at half of the fitted maximal effect
In short: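 Compounds are pinned in dose-response onto KB-8-5-11 cells (500 cells/well, colchicine-free medium) and left 72 h at 37 degree C. CellTiter-Glo luminescence then yields AC50 values.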

[10] = P-glycoprotein substrates identified in KB-3-1 adenocarcinoma cell line, qHTS therapeutic library screen (AID 1346986); conditions: KB-3-1 parental cells viability, CellTiter-Glo, 72 h; series mostly up to 44.5 µM; further: nearly all actives have a fitted effect of over 60% in size
In short: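 In 1536-well format, 500 cells/well received pinned compound titrations and were incubated 72 h, 5% CO2. Viability was read by CellTiter-Glo; cytotoxic if AC50 < 10 uM and efficacy >50%.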

Measured: Potency

Chain of Atrial natriuretic peptide receptor 2 (Homo sapiens) (P20594 whole entry, looked up): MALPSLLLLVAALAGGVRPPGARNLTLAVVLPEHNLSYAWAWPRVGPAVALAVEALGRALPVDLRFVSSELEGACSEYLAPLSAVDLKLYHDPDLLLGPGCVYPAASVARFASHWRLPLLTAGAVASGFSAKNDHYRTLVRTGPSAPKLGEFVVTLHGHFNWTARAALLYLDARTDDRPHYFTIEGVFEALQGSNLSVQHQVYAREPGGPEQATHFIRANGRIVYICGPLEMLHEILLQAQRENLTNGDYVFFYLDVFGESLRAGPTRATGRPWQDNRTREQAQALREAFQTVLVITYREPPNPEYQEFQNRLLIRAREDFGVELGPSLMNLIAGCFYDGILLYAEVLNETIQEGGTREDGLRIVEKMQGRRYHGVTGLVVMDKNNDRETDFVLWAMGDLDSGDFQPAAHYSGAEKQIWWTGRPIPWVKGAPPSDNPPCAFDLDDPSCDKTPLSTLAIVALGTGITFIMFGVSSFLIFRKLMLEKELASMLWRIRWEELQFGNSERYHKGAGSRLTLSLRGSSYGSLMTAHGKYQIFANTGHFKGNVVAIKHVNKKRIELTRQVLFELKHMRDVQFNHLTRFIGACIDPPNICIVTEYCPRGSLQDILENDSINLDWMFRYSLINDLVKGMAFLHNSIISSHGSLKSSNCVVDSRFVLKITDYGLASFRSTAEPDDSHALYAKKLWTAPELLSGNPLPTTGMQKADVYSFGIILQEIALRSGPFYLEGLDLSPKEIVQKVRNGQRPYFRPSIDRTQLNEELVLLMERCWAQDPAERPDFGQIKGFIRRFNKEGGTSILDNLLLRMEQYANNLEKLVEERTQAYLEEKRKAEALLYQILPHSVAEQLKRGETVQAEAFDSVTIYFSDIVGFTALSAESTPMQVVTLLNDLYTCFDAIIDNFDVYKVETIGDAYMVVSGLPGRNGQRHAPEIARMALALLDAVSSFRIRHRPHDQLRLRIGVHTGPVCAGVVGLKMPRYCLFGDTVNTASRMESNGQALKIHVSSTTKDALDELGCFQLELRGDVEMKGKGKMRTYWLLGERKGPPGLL
Chain of Atrial natriuretic peptide receptor 1 (Homo sapiens) (P16066 whole entry, looked up): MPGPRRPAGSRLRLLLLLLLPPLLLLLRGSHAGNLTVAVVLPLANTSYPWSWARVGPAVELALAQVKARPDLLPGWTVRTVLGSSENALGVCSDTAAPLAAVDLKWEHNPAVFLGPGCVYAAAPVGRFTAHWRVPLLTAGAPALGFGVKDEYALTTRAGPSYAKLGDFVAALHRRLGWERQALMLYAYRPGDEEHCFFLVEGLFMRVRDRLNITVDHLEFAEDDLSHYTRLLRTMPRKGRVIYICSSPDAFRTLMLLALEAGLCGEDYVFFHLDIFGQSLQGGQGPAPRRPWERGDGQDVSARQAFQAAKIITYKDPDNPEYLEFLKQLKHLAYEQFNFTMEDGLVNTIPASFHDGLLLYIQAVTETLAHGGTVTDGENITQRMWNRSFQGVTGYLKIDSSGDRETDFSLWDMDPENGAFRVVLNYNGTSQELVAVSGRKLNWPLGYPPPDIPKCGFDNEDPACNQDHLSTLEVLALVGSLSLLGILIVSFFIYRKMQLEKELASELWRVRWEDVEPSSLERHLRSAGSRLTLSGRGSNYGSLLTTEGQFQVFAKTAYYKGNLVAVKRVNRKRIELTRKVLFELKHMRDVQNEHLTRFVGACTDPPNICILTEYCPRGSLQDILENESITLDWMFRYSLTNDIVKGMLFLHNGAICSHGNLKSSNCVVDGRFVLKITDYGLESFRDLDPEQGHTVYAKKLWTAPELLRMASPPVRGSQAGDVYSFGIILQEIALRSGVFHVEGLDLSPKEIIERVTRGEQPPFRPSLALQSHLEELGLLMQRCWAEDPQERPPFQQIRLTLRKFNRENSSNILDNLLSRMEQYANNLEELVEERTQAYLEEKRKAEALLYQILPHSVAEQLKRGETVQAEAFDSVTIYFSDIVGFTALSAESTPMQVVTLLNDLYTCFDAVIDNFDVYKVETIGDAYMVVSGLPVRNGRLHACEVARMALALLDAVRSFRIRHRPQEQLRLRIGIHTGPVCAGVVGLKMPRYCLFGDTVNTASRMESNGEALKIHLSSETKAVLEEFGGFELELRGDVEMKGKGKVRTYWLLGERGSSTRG

Clc1ccc(CCC(Cn2ccnc2)Sc2c(Cl)cccc2Cl)cc1 (centres undefined)
inactive: [1] | [2] | [3] | [4]
active: [5] 14.8 µM

Clc1ccc(COC(Cn2ccnc2)c2ccc(Cl)cc2Cl)cc1 (centres undefined)
inactive: [1] | [2] | [3] | [4] | [5]

CC[C@@H](CO)NC(=O)[C@@H]1C=C2c3cccc4[nH]cc(c34)C[C@H]2N(C)C1
not listed: [8] | [9] | [10]
inactive: all other assays above

CC(=O)[C@H]1CC[C@H]2[C@@H]3CC[C@H]4C[C@H](O)CC[C@]4(C)[C@H]3C(=O)C[C@]12C
not listed: [9] | [10]
inactive: all other assays above

CCN(C(C)=O)c1cccc(-c2ccnc3c(C#N)cnn23)c1
inactive: [1] | [2] | [3] | [4] | [9] | [5]

CC(C)=CC1C(C(=O)OCc2cccc(Oc3ccccc3)c2)C1(C)C (centres undefined)
inactive: [1] | [2] | [3] | [4] | [9] | [5]

CCOP(=S)(OCC)Oc1cc(C)nc(C(C)C)n1
inactive: [1] | [2] | [3] | [4] | [9] | [5]

c1ccc2c(c1)Nc1ccccc1S2
inactive: [1] | [2] | [3] | [4] | [9] | [5]

c1ccc2c(c1)OCC(C1=NCCN1)O2 (centres undefined)
active: [3] 31.6 µM
inactive: [1] | [2] | [9] | [7]

C#CCOC(C(=O)OCCN(C)C)(c1ccccc1)c1ccccc1
inactive: [1] | [2] | [3] | [4] | [9] | [5]

C[C@]12CC[C@H]3[C@@H](CCC4=CC(=O)CC[C@@H]43)[C@@H]1CC[C@@H]2OC(=O)CCc1ccccc1
inactive: [1] | [2] | [5]

CN1C(=S)CN=C(c2ccccc2)c2cc(Cl)ccc21
inactive: [1] | [2] | [3] | [4] | [5]

CC[C@@H](CO)NC(=O)[C@@H]1C=C2c3cccc4c3c(cn4C)C[C@H]2N(C)C1
inactive: [8] | [6] | [7]
active: [9] 20.6 µM

O=C(O)P(=O)(O)O
inactive: [10] | [9]

CC(C)NCC(O)c1ccccc1Cl (centres undefined)
inactive: [1] | [2] | [3] | [4] | [9] | [5]

O=C1NCN(c2ccccc2)C12CCN(CC1COc3ccccc3O1)CC2 (centres undefined)
not listed: [9] | [10]
inactive: all other assays above

CC[N+](CC)(CC)CC
inactive: [1] | [2] | [3] | [4] | [9] | [5]

Oc1cc(Cl)ccc1Oc1ccc(Cl)cc1Cl
inactive and 31.6 µM (active): [9]
inactive: [1] | [2] | [4] | [5]

CC(C)(N)Cc1ccc(Cl)cc1
inactive: [1] | [2] | [3] | [4] | [9] | [5]

CCN(CC)C(=O)N[C@@H]1C=C2c3cccc4[nH]cc(c34)C[C@@H]2N(C)C1
inactive: [1] | [2] | [3] | [4] | [5]

C=C1C[C@@H]2[C@H](CC[C@]3(C)C(=O)CC[C@@H]23)[C@@]2(C)C=CC(=O)C=C12
inactive: [1] | [2] | [3] | [4] | [5]

CCC(C(N)=O)N1CCCC1=O (centres undefined)
inactive: [1] | [2] | [3] | [4] | [9] | [5]

COc1ccc(Cc2nccc3cc(OC)c(OC)cc23)cc1OC
880 nM (active) and inactive: [9]
inactive: [1] | [2] | [3] | [4] | [5]

FC(F)(F)c1cccc(C2=CCN(CCc3ccc4ccccc4c3)CC2)c1
inactive: [1] | [2] | [3] | [4] | [9] | [5]

CC(=O)Nc1cc([As](=O)(O)O)ccc1O
inactive: [1] | [2] | [3] | [4] | [9] | [5]

Cc1ccc(-c2nc3ccc(C)cn3c2CC(=O)N(C)C)cc1
inactive: [1] | [2] | [3] | [4] | [5]

CC1OC(C)OC(C)O1 (centres undefined)
inactive: [1] | [2] | [3] | [4] | [5]

C=CCN1CC[C@]23c4c5ccc(O)c4O[C@H]2C(=O)CC[C@@]3(O)[C@H]1C5
inactive: [1] | [2] | [3] | [4] | [9] | [5]

CC(CCc1ccccc1)NC(C)C(O)c1ccc(O)cc1 (centres undefined)
not listed: [3] | [10]
inactive: all other assays above

N[C@@H](Cc1ccc(Oc2cc(I)c(O)c(I)c2)c(I)c1)C(=O)O
inactive: [1] | [2] | [3] | [4] | [9] | [5]
